Common to all, as to test: DAPPL (digital affinity profiling via proximity ligation, sequencing); 10 mM Tris-HCl pH 7.5, 50 mM NaCl, 1 mM DTT, 4% glycerol, room temperature, 30 min; GST-TFs on glutathione beads, 16-mer random dsDNA library, 0.1% formaldehyde crosslink after washing; high values mean tight binding
Common to all, as to settings: protein: recombinant; tags: N-terminal GST; dsDNA, one strand shown

The target in one assay is T1, FLI1 (Homo sapiens, UniProt Q01543 1-452).
T1 sequence: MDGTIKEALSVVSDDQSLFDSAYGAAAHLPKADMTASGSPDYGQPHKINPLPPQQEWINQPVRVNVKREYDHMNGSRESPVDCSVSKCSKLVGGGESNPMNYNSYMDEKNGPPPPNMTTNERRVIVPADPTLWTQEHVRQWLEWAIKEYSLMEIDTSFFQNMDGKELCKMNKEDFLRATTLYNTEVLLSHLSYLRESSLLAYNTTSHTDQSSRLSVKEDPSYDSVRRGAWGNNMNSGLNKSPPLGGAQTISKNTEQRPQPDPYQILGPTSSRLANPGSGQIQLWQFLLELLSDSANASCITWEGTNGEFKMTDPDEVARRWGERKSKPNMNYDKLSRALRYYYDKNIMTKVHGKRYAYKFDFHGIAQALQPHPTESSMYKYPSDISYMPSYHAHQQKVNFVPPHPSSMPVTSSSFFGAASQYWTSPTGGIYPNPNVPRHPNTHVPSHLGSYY
In short, it runs like this: (§1)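 After expression in yeast as GST fusions, human transcription factors were bound to glutathione beads, DNA-barcoded and mixed with a tag-only sample. The pools were incubated with 200 nmole of a 16-mer random double-stranded DNA library in Tris/NaCl/DTT/glycerol buffer (30 min, room temperature), washed and crosslinked with 0.1% formaldehyde. Proximity ligation with BsaI/T4 ligase ran for 1 h at 37 °C, before PCR amplification and sequencing on an Illumina NextSeq500. Binding signal is a hexamer's read frequency for a factor divided by its frequency for the tag-only sample.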

The target of a further assay is T2, GABPA (Homo sapiens, UniProt Q06546 1-454).
T2 sequence: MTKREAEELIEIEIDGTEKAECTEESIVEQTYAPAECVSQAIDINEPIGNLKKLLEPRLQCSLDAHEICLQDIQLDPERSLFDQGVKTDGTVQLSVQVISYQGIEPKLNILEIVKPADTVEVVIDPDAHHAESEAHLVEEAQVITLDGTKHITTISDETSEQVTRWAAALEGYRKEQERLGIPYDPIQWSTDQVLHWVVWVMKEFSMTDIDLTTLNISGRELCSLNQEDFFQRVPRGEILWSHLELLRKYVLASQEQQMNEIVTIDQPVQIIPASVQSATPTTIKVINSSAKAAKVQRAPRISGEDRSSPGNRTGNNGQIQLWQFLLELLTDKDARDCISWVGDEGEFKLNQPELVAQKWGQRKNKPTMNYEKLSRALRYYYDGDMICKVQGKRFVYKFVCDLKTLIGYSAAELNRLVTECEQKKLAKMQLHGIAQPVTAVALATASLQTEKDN
In short, it runs like this: as §1

The target of a further assay is T3, ERG (Homo sapiens, UniProt P11308 1-479).
T3 sequence: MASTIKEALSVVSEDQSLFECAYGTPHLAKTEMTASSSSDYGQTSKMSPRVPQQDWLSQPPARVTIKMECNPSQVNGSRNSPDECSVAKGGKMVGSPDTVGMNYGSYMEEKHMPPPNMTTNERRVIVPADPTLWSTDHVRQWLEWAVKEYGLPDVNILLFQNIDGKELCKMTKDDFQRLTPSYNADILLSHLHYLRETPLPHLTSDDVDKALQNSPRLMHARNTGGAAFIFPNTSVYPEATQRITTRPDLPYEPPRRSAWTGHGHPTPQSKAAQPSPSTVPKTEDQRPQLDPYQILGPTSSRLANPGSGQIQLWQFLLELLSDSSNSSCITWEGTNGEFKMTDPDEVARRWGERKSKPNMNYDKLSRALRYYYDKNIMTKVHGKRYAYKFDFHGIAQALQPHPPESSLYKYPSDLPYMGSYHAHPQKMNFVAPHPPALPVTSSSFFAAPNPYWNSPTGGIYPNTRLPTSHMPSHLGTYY
In outline:
as §1

The next assay has as its target ELF1 (Homo sapiens, UniProt P32519 1-619). In short, it runs like this: as §1
The next assay concerns the target T4, EHF (Homo sapiens, UniProt Q9NZC4 1-300).
T4 sequence: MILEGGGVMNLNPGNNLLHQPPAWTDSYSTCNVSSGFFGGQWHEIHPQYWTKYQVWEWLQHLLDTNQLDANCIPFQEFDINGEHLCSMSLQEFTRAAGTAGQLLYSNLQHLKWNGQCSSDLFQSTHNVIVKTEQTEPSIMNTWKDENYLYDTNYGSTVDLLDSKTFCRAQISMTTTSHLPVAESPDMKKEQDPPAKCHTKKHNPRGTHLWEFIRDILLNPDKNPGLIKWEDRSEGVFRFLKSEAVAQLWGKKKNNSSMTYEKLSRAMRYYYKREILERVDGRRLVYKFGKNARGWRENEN
In outline:
as §1

In another assay the target is SPI1 (Homo sapiens, UniProt P17947 1-270). In outline: as §1
A further assay deals with SPIB (Homo sapiens, UniProt Q01892 1-262). In outline:
as §1

Another assay deals with T5, ELK3 (Homo sapiens, UniProt P41970 1-407).
T5 sequence: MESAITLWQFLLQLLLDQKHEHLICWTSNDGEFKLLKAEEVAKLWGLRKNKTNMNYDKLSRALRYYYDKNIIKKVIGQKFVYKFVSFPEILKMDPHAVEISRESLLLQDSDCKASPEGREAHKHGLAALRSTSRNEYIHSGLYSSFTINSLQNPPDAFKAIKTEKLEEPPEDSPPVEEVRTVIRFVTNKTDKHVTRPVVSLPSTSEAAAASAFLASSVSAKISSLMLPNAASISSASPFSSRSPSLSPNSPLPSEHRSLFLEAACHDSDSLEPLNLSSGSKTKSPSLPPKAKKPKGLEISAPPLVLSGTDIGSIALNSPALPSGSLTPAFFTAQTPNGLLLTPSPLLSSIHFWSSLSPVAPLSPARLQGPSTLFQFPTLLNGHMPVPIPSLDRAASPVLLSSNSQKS
In short, it runs like this:
as §1

In the next assay the target is T6, FEV (Homo sapiens, UniProt Q99581 1-238).
T6 sequence: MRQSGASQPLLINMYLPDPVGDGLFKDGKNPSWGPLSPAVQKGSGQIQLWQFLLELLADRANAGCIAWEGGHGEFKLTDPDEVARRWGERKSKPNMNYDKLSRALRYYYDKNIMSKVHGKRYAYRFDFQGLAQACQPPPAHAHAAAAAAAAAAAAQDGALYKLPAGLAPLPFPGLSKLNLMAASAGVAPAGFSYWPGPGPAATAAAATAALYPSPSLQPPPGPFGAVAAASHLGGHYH
In outline: as §1

A further assay has as its target ETV5 (Homo sapiens, UniProt P41161 1-510). In outline:
as §1

Another assay concerns the target T7, SPIC (Homo sapiens, UniProt Q8N5J4 1-248).
T7 sequence: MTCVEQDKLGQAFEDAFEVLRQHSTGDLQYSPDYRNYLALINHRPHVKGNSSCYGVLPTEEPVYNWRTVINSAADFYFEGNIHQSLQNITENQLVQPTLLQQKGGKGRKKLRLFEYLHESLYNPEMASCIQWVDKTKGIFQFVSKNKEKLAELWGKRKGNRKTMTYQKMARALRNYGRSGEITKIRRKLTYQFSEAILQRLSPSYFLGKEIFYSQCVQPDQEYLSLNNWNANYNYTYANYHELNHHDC
In short, it runs like this: as §1

The next assay deals with ELF4 (Homo sapiens, UniProt Q99607 1-663). In outline: as §1
Chain of ELF4 (Q99607 whole entry): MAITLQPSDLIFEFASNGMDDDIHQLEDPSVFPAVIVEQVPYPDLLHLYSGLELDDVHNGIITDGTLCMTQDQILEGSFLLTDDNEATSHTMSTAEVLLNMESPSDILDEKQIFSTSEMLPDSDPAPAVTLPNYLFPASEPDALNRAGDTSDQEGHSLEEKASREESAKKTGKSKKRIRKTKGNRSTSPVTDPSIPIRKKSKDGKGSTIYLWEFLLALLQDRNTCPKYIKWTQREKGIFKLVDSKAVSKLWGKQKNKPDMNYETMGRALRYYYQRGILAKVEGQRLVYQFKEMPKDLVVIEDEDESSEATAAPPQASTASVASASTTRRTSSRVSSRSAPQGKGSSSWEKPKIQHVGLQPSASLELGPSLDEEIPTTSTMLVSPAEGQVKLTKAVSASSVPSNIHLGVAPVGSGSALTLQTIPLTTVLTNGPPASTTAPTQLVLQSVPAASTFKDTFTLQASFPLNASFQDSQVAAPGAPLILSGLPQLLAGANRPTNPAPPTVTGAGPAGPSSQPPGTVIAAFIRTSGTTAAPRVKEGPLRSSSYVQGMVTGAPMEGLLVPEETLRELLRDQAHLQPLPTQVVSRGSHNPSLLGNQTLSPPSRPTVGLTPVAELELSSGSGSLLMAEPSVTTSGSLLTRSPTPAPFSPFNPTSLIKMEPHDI
A further assay addresses ETV1 (Homo sapiens, UniProt P50549 1-477). In outline: as §1
In the next assay the target is T8, ERF (Homo sapiens, UniProt P50548 1-548).
T8 sequence: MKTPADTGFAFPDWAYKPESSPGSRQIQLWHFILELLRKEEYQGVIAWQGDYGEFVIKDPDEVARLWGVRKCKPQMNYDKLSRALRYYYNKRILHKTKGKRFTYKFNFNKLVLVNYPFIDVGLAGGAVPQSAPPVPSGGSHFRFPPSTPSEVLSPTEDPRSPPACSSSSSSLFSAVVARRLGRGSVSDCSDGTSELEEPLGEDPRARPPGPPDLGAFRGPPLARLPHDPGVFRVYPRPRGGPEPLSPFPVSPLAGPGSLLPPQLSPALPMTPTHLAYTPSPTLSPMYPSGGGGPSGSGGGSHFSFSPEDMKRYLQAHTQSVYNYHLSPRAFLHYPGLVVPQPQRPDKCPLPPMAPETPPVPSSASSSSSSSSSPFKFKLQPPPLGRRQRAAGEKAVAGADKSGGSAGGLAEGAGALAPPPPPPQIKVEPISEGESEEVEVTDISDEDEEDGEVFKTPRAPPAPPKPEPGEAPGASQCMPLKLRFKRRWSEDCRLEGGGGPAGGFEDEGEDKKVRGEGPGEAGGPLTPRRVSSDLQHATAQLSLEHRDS
In short, it runs like this: as §1

A further assay deals with T9, ETV3L (Homo sapiens, UniProt Q6ZN32 1-361).
T9 sequence: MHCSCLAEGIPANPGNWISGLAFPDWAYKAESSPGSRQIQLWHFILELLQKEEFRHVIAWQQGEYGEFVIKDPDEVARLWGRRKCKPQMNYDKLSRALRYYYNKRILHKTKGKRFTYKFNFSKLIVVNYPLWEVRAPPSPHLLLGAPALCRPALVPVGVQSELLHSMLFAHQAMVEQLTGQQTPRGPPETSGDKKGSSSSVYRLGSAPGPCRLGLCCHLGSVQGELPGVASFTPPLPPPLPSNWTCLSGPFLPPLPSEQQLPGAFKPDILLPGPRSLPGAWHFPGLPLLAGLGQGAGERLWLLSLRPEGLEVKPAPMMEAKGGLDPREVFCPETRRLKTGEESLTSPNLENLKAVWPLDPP
In outline:
as §1

The target of another assay is T10, ETS2 (Homo sapiens, UniProt P15036 1-469).
T10 sequence: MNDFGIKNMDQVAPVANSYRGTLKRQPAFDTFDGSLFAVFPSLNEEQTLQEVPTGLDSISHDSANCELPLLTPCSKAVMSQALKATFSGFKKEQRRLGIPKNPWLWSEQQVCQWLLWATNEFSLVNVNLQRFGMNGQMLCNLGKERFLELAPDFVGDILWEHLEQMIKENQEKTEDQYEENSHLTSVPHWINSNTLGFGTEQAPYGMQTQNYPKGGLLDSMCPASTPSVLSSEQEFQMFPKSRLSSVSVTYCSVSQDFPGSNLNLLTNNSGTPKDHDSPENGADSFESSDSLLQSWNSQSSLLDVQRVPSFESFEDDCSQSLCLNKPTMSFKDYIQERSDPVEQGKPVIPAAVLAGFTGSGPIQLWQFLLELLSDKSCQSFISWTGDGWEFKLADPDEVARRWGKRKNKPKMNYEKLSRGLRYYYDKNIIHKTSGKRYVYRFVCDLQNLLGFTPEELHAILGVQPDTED
In outline:
as §1

The next assay concerns the target T11, ELF5 (Homo sapiens, UniProt Q9UKW6-2 1-255).
T11 sequence: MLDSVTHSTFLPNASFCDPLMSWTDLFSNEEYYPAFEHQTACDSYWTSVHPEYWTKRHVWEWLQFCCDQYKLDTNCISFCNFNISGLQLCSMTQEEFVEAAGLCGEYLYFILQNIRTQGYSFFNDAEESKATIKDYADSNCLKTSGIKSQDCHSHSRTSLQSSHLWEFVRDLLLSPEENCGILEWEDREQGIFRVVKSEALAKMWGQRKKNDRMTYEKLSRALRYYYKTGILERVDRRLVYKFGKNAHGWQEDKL
In short, it runs like this: as §1

Another assay addresses T12, ETV3 (Homo sapiens, UniProt P41162-2 1-143).
T12 sequence: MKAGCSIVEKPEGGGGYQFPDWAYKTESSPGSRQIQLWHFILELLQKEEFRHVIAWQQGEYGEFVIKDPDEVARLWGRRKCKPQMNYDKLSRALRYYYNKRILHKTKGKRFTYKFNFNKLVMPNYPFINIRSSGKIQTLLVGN
In short, it runs like this: as §1

Another assay has as its target ETV6 (Homo sapiens, UniProt P41212 1-452). In outline:
as §1

Chain of ETV6 (P41212 whole entry): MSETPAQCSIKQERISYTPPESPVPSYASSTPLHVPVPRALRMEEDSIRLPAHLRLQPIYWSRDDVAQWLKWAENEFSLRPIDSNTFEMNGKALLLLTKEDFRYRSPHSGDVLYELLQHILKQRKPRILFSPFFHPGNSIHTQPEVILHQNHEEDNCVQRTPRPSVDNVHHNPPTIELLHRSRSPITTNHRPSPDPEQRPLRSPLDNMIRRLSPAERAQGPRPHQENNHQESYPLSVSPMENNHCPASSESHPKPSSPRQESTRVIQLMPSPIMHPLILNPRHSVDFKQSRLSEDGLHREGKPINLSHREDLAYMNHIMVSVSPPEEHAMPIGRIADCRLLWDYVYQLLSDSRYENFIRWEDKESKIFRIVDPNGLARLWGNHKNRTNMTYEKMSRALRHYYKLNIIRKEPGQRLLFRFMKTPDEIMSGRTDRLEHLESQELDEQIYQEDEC
Chain of ETV1 (P50549 whole entry): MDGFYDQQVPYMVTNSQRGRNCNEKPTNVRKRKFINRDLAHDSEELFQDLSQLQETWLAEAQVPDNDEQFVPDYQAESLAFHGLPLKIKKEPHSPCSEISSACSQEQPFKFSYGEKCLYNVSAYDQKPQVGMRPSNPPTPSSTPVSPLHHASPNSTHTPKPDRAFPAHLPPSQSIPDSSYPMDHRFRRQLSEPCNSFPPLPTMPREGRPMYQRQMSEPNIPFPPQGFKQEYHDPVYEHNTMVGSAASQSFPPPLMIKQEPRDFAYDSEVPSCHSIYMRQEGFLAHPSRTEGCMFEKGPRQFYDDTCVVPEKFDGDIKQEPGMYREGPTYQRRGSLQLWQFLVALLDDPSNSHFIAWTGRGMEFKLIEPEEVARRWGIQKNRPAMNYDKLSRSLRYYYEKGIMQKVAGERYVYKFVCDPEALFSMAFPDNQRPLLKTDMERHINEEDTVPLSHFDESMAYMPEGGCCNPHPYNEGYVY
Chain of SPIB (Q01892 whole entry): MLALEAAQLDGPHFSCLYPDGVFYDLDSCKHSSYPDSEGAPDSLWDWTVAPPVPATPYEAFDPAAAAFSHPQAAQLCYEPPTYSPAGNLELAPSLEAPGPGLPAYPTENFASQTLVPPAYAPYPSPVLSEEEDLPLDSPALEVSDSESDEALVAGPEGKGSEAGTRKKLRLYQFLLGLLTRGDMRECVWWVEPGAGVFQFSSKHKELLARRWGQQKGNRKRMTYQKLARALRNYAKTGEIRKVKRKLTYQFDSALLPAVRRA
Chain of ELF1 (P32519 whole entry): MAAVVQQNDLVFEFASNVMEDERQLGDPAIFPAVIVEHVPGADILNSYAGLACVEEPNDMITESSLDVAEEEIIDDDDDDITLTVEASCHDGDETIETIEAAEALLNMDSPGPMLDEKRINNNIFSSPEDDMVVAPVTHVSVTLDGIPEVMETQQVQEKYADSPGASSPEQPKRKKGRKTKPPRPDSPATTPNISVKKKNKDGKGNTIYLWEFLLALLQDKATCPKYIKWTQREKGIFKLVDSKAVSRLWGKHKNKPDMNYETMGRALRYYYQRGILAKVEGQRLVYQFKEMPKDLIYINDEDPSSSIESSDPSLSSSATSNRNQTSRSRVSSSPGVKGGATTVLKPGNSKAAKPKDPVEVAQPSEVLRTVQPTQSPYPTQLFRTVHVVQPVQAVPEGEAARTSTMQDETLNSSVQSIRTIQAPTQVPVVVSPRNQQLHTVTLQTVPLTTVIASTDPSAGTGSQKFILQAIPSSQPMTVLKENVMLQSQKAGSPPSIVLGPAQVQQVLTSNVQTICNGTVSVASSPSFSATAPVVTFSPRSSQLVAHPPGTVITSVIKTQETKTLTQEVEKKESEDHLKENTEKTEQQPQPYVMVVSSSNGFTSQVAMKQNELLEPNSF
Chain of ETV5 (P41161 whole entry): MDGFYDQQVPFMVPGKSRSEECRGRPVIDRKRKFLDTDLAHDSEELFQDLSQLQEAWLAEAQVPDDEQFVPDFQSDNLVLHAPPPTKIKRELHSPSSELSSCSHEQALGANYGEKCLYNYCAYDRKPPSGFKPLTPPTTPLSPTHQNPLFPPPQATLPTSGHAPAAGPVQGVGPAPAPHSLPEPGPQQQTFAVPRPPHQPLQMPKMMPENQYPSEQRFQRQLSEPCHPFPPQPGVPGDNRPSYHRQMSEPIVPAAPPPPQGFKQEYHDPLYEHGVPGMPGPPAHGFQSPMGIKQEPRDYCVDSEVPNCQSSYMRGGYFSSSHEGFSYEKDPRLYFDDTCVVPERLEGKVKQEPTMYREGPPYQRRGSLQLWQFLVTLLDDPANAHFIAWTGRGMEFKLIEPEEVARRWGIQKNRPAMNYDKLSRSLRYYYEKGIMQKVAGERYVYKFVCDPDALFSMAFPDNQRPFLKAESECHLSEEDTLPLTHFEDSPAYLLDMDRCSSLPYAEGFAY

Consider GCTTGT, for which the binding signal was 1.22 fold enrichment (6-mer frequency, TF over GST control) in the assay with FLI1; 1.08 fold enrichment (6-mer frequency, TF over GST control) with GABPA; 1.05 fold enrichment (6-mer frequency, TF over GST control) in the assay with ERG; 1.11 fold enrichment (6-mer frequency, TF over GST control) with ELF1; 1.13 fold enrichment (6-mer frequency, TF over GST control) with EHF; 1.15 fold enrichment (6-mer frequency, TF over GST control) with SPI1. The binding signal is 1.13 fold enrichment (6-mer frequency, TF over GST control) with SPIB; 1.12 fold enrichment (6-mer frequency, TF over GST control) in the assay with ELK3; 1.02 fold enrichment (6-mer frequency, TF over GST control) with FEV; 1.2 fold enrichment (6-mer frequency, TF over GST control) with ETV5; 1.26 fold enrichment (6-mer frequency, TF over GST control) in the assay with SPIC; 1.07 fold enrichment (6-mer frequency, TF over GST control) in the assay with ELF4. Also, the binding signal was 1.13 fold enrichment (6-mer frequency, TF over GST control) with ETV1; 1.18 fold enrichment (6-mer frequency, TF over GST control) with ERF; 1.02 fold enrichment (6-mer frequency, TF over GST control) in the assay with ETV3L; 1.07 fold enrichment (6-mer frequency, TF over GST control) in the assay with ETS2; 1.05 fold enrichment (6-mer frequency, TF over GST control) with ELF5; 1.11 fold enrichment (6-mer frequency, TF over GST control) with ETV3. For the same sequence, the binding signal with ETV6 is 1.02 fold enrichment (6-mer frequency, TF over GST control).

The values are drawn from paper PMC7862700, “An all-to-all approach to the identification of sequence-specific readers for epigenetic DNA modifications on cytosine”.
